Inconclusive results are not listed. Calls of active or inactive are those of the source. The calls were made as follows: active = hit-call score of the fitted dose curve at least 0.9, where 1 is the maximum; inconclusive = response in the unintended direction; inactive = score below 0.9.
read-out: sulfotransferase (SULT2A), SULT2A1 (gene 6822); experiment: CLD_SULT2A_6hr: CellzDirect (CLD) Gene Expression Assay for sulfotransferase (SULT2A) at 6 hours (AID 2283669);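 also: hits raise transcript level above the DMSO vehicle baseline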
Description: CLD_6hr is a cell-based, multiplexed-readout assay that uses hepatocyte, a human liver primary cell, with measurements taken at 6 hours after chemical dosing in a 96-well plate.CLD_SULT2A_6hr is one of 16 assay component(s) measured or calculated from the CLD_6hr assay. It is designed to make measurements of mRNA induction, a form of inducible reporter, as detected with chemiluminescence signals by Quantitative Nuclease Protection Assay (qNPA) technology.Data from the assay component CLD_SULT2A_6hr was analyzed at the endpoint, CLD_SULT2A_6hr, in the positive analysis fitting direction relative to DMSO as the negative control and baseline of activity. Using a type of inducible reporter, gain-of-signal activity can be used to understand changes in the reporter gene as they relate to the gene SULT2A1. Furthermore, this assay endpoint can be referred to as a primary readout. To generalize the intended target to other relatable targets, this assay endpoint is annotated to the transferase intended target family, where subfamily is sulfotransferase.
Human hepatocyte cultures were treated daily for two consecutive days with fresh dosing solutions containing appropriate concentrations of the 320 ToxCast chemicals (chemical identities were blinded to CellzDirect and other ToxCast collaborators), vehicle control (0.2% DMSO), and positive control inducers as summarized in Table 1. Due to the large number of treatment groups and chemicals examined, the ToxCast chemicals were divided into two groups (spanning two independent cultures of hepatocytes from separate donor preparations (Hu778: ToxCast plates 1 and 2; Hu776: ToxCast plates 3 and 4). Each preparation of human hepatocyte cultures was treated with respective vehicle control, medium only control, set of six positive controls/reference chemicals for the five hepatic receptor pathways, and a subset of eight of the ToxCast chemicals (indoxacarb, pyrithiobac-sodium, norflurazon, cyhalofop-butyl, methomyl, thiram, acetochlor, and propiconazole). These replicate data, coupled with internal replicates designed within the blinded ToxCast chemical library, provided additional data to evaluate interindividual differences between hepatocyte preparations and their potential impact on chemical profiles.Cell morphology and integrity were evaluated using phase-contrast microscopy as an indicator of hepatocyte cell health (Tyson & Green, 1987). Cultures for each treatment group (i.e., media, vehicle [0.2% DMSO], positive control inducers [multiple concentrations], and the ToxCast chemicals [multiple concentrations]) were observed and cell morphology was assessed relative to vehicle control cultures at each harvest time point (0, 6, 24, or 48 h). […] Images were evaluated at the conclusion of the study to assess changes in cell integrity and account for the effects of chemical exposure on uncharacteristic changes in concentration-dependent gene expression profiles. The results from these determinations of apparent cytotoxicity were annotated (yes/no) alongside the corresponding qNPA data for reference.At the conclusion of each treatment period, hepatocyte cultures (96-well) were washed with 1 volume of HBSS, lysed by addition of 25 ul ArrayPlate lysis buffer (HTG, Tucson, AZ), and 70 ul/well of Denaturation Oil, denatured by incubation at 95C for 10 min, and frozen at approximately -70C until analysis by nuclease protection assay (qNPA) (Roberts et al., 2007). For qNPA analysis, cell lysates were thawed at 50C for approximately 30 min, qNPA probes were added, and samples were incubated at 95C for 10 min to begin the detection process by denaturing the target RNA, dissociating the duplexes and secondary structure hybridization. At the conclusion of the hybridization period, S1 nuclease reagent was added to each sample to digest all nonprotected nucleotides at 50C for 60-90 min. […]

With `CC1(C)C(C=C(Cl)Cl)C1C(=O)OC(C#N)c1cccc(Oc2ccccc2)c1` (stereo not given) as the compound, how does the outcome read?
The outcome was “inactive”.

For `CCCCC(C#N)(Cn1cncn1)c1ccc(Cl)cc1` (stereo not given), which outcome is on record?
The outcome was “inactive”.

For `CS(=O)(=O)c1ccc(C(=O)C2C(=O)CCCC2=O)c([N+](=O)[O-])c1`, which outcome is on record?
Its outcome is “inactive”.

For `C=CCOC(=O)C(C)(C)OC(=O)c1cc(-n2c(=O)cc(C(F)(F)F)n(C)c2=O)ccc1Cl`, which outcome is on record?
Its outcome is “inactive”.

For `N#CN=C1SCCN1Cc1ccc(Cl)nc1`, which outcome is on record?
Its outcome is “inactive”.

How did the outcome turn out when `C=C(C)CN(CC)c1c([N+](=O)[O-])cc(C(F)(F)F)cc1[N+](=O)[O-]` was run?
Its outcome is “inactive”.

How did the outcome turn out when `COc1cc(Cl)c(OC)cc1Cl` was run?
Its outcome is “inactive”.

Which outcome does the source give for `COC(=O)NS(=O)(=O)c1ccc(N)cc1` here?
Its outcome is “inactive”.

With `CC1(C)C(C(=O)OC(C#N)c2cccc(Oc3ccccc3)c2)C1(C)C` (stereo not given) as the compound, how does the outcome read?
Its outcome is “inactive”.

With `CN=C=S` as the compound, how does the outcome read?
The outcome was “inactive”.

For `COCC(C)N(C(=O)CCl)c1c(C)csc1C` (stereo not given), which outcome is on record?
Its outcome is “inactive”.

Which outcome does the source give for `N#Cc1c[nH]cc1-c1cccc2c1OC(F)(F)O2` here?
Its outcome is “inactive”.

`COc1ccc(-c2ccccc2)cc1NNC(=O)OC(C)C` was tested. Which outcome did it give?
The outcome was “inactive”.

Which outcome does the source give for `CCN(CC)c1nc(C)cc(OP(=S)(OC)OC)n1` here?
Its outcome is “inactive”.

Which outcome does the source give for `CCOc1cc(C(C)(C)C)ccc1C1COC(c2c(F)cccc2F)=N1` (stereo not given) here?
Its outcome is “inactive”.

`Nc1cnn(-c2ccccc2)c(=O)c1Cl` was tested. Which outcome did it give?
The outcome was “inactive”.

Which outcome does the source give for `O=c1n(Cl)c(=O)n(Cl)c(=O)n1Cl` here?
The outcome was “inactive”.

Which AC50 does the source give for `CCCCOCN(C(=O)CCl)c1c(CC)cccc1CC` here?
Its AC50 is 4.32 µM (active).

With `CSC(=O)c1c(C(F)F)nc(C(F)(F)F)c(C(=O)SC)c1CC(C)C` as the compound, how does the outcome read?
The outcome was “inactive”.

For `CCN(CC)C(=O)C(C)Oc1cccc2ccccc12` (stereo not given), which outcome is on record?
Its outcome is “inactive”.

`COP(=S)(OC)SCn1nnc2ccccc2c1=O` was tested. Which outcome did it give?
The outcome was “inactive”.

`CCOc1nc(F)cc2nc(S(=O)(=O)Nc3c(Cl)cccc3Cl)nn12` was tested. Which outcome did it give?
Its outcome is “inactive”.

With `CCNP(=S)(OC)O/C(C)=C/C(=O)OC(C)C` (stereo not given) as the compound, how does the outcome read?
Its outcome is “inactive”.

With `COP(=S)(OC)Oc1ccc([N+](=O)[O-])c(C)c1` as the compound, how does the outcome read?
Its outcome is “inactive”.

Which outcome does the source give for `COC(=O)NC(=S)Nc1ccccc1NC(=S)NC(=O)OC` here?
Its outcome is “inactive”.

With `CCOP(=O)(OCC)Oc1nc(Cl)c(Cl)cc1Cl` as the compound, how does the outcome read?
The outcome was “inactive”.

How did the outcome turn out when `CC1(C)CCC(=Cc2ccc(Cl)cc2)C1(O)Cn1cncn1` (stereo not given) was run?
Its outcome is “inactive”.

Which outcome does the source give for `CCSC(=O)N1CCCCCC1` here?
Its outcome is “inactive”.

`Cc1cnc(C2=NC(C)(C(C)C)C(=O)N2)c(C(=O)O)c1` (stereo not given) was tested. Which outcome did it give?
The outcome was “inactive”.

For `O=C(O)c1c(Cl)ccc2cc(Cl)cnc12`, which outcome is on record?
The outcome was “inactive”.

How did the outcome turn out when `Cc1nc(N(C)C)nc(OC(=O)N(C)C)c1C` was run?
Its outcome is “inactive”.

For `O=C(Nc1ccccc1-c1ccc(Cl)cc1)c1cccnc1Cl`, which outcome is on record?
The outcome was “inactive”.

Which outcome does the source give for `CO/N=C(/C1=NOCCO1)c1ccccc1Oc1ncnc(Oc2ccccc2Cl)c1F` here?
The outcome was “inactive”.

With `COC(=O)c1c(C(F)F)nc(C(F)(F)F)c(C2=NCCS2)c1CC(C)C` as the compound, how does the outcome read?
The outcome was “inactive”.

Which outcome does the source give for `CS(=O)(=O)c1cc(C(F)(F)F)ccc1C(=O)c1cnoc1C1CC1` here?
Its outcome is “inactive”.

For `CC(C)NC(=O)N1CC(=O)N(c2cc(Cl)cc(Cl)c2)C1=O`, which outcome is on record?
Its outcome is “inactive”.

Which outcome does the source give for `N#Cc1c(Cl)cccc1Cl` here?
Its outcome is “inactive”.

How did the outcome turn out when `COCC(=O)N(c1c(C)cccc1C)C(C)C(=O)OC` (stereo not given) was run?
Its outcome is “inactive”.

Which outcome does the source give for `CNC(=O)Oc1cccc2ccccc12` here?
The outcome was “inactive”.

`CCOP(=S)(OCC)Oc1nc(Cl)n(C(C)C)n1` was tested. Which outcome did it give?
Its outcome is “inactive”.

Reference: PubChem BioAssay (EPA / NIEHS)
